From PubChem BioAssay (EPA / NIEHS)
Inconclusive results are not listed. The source made the active and inactive calls. The calls were made as follows: active = hit-call score of the fitted dose curve at least 0.9, where 1 is the maximum; inconclusive = response in the unintended direction; inactive = score below 0.9.

biological target: human Peripheral-type Benzodiazepine Receptor (PBR), TSPO (gene 706) (UniProt P30536); test: NVS_MP_hPBR: NovaScreen (NVS) Membrane Protein Assay for human Peripheral-type Benzodiazepine Receptor (PBR) (AID 2283331)
Sequence (P30536 whole entry, looked up): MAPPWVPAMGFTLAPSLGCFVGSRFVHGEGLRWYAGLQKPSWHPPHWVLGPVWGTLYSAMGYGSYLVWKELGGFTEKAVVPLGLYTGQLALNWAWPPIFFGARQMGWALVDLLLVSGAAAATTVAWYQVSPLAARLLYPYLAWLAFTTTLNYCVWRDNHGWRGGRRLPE
Experimental: NVS_MP_hPBR is a biochemical, single-readout assay that uses extracted gene-proteins from Human colonic cell membranes in a tissue-based cell-free assay. Measurements were taken 1 hour after chemical dosing in a 48-well plate.NVS_MP_hPBR is one of one assay component(s) measured or calculated from the NVS_MP_hPBR assay. It is designed to make measurements of radioligand binding, a form of binding reporter, as detected with scintillation counting signals by Filter-based radiodetection technology.Data from the assay component NVS_MP_hPBR was analyzed into 1 assay endpoint. This assay endpoint, NVS_MP_hPBR, was analyzed in the positive analysis fitting direction relative to DMSO as the negative control and baseline of activity. Using a type of binding reporter, loss-of-signal activity can be used to understand changes in the binding as they relate to the gene TSPO. Furthermore, this assay endpoint can be referred to as a primary readout, because the performed assay has only produced 1 assay endpoint. To generalize the intended target to other relatable targets, this assay endpoint is annotated to the transporter intended target family, where the subfamily is cholesterol transporter.
Binding assays used specific radioligands (tritiated, iodinated) with non-radioactive competitive displacement ligands in agonist or antagonist protocols (as indicated) and various reference compounds and inhibitors to titrate specific binding to receptors and transporters. Most enzyme assays (CYPs, kinases, phosphatases, proteases, HDACs) used recombinant protein and specific substrates (fluorescence mostly, some colorimetric and radioactive) and inhibitors, followed by a biochemical separation of substrate and product. All assays for the biochemical HTS were initially run in duplicate at a single concentration (10 uM for CYP450 assays and 25 uM for all others). […] Each assay was run with positive and negative controls, and concurrent controls on every plate. The follow-up (secondary) screen tested active chemical-pairs in concentration series, as well as a few additional assays not tested in the primary screen, some selected negative inactives, and several cases re-run in the concentration series for confirmatory purposes.

AC50, active:
COc1cccc(-c2ccc(/C=C\CN3CCCCCC3)cc2Cl)c1 7.83 µM
CCn1nc(Cc2ccccc2)cc1C1CCN(C[C@H]2C[C@H](N(C)[C@@H](C(=O)O)C(C)C)C[C@@H]2c2cccc(F)c2)CC1 8.22 µM
CCOc1cccc(-n2cc(C(=O)N3CCN(c4cc(C(=O)O)c5ccccc5c4)CC3)nc2-c2ccc(C)cc2)c1 3.71 µM
CC(C)CCO 15.8 µM
CCN(C(=O)c1cc(C)cc(OC[C@H](C)Nc2ccncc2)c1)C(C)C 12.5 µM
COc1ccc2sc(C(=O)Nc3nnn[nH]3)c(OC(C)C)c2c1 25 µM
O=P(OC(CCl)CCl)(OC(CCl)CCl)OC(CCl)CCl 2.01 µM
O=C(OC[C@H]1O[C@@H](OC(=O)c2cc(O)c(O)c(OC(=O)c3cc(O)c(O)c(O)c3)c2)[C@H](OC(=O)c2cc(O)c(O)c(OC(=O)c3cc(O)c(O)c(O)c3)c2)[C@@H](OC(=O)c2cc(O)c(O)c(OC(=O)c3cc(O)c(O)c(O)c3)c2)[C@@H]1OC(=O)c1cc(O)c(O)c(OC(=O)c2cc(O)c(O)c(O)c2)c1)c1cc(O)c(O)c(OC(=O)c2cc(O)c(O)c(O)c2)c1 5.11 µM
Nc1ccc(Nc2ccccc2)cc1 11.2 µM

outcome, inactive:
O=C(O)c1cccc(N(Cc2cccnc2)c2ccc(OC(F)F)c(OC(F)F)c2)c1
CC(C)(O)c1coc(S(=O)(=O)NC(=O)Nc2c3c(cc4c2CCC4)CCC3)c1
CCc1cc(SCc2sc(-c3ccc(C(F)(F)F)cc3)nc2CN2CCN(c3ccc(OC)cc3)CC2)ccc1OCC(=O)O
Cc1[nH]cnc1C[C@H]1CCc2c(C)c3ccccc3n2C1=O
